# Experimental data taken from the supplement of paper PMC3724861.
# This is one part of a sample in which hits are shown more often than they occur. No count for the full screen is at hand.
# Test system: T1, Caupolican (Caup) homeodomain DNA-binding domain
# T1 sequence: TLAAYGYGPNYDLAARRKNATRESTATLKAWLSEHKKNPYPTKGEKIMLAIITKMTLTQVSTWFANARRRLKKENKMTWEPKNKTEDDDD
# Test: PBM E-score (8-mer, recovered from the published 9-mer minima) (E-score (dimensionless, -0.5 to 0.5)); Drosophila protein; higher = stronger relative binding preference, active = 0.31 or more
# Procedure: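 Protein binding microarray (PBM): in vitro transcribed/translated Caupolican (Caup) homeodomain DNA-binding domain (residues 214-303) applied at 100 nM to a universal 8-mer PBM array (Agilent AMADID 015681). The 8-mer enrichment score (E-score, range -0.5 to 0.5) was computed, and each 9-mer score is the minimum E-score of its two constituent 8-mers. The E-score is the same for a 9-mer and its reverse complement; 0.31 is the stated binding threshold.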
row,Sequence,PBM E-score
1,GTCGCCAA,-0.0201 (inactive)
2,AGTGTTAA,0.165 (inactive)
3,CCTGTCAG,0.115 (inactive)
4,AGATCCAT,-0.0856 (inactive)
5,GGGATTCA,-0.0518 (inactive)
6,TACAACGA,0.267 (inactive)
7,CCAGTTCC,-0.2 (inactive)
8,ACAGGCGT,-0.013 (inactive)
9,CGTGTCAG,0.276 (inactive)
10,CGTGTATC,0.258 (inactive)
11,CAATGTTC,0.218 (inactive)
12,ATGACATC,0.333 (active)
13,ATACATAA,0.348 (active)
14,ACGAGGTG,0.0761 (inactive)
15,GCAGTCCC,-0.194 (inactive)
16,CGCTAGAC,-0.0864 (inactive)
17,AATATAGA,0.138 (inactive)
18,CCATGGCA,-0.0986 (inactive)
19,ATATGTTA,0.338 (active)
20,CCCTGTCG,-0.0227 (inactive)
21,CTGTGAAG,-0.0616 (inactive)
22,CACATGCG,0.023 (inactive)
23,TTACACAA,0.311 (active)
24,GCCTGTAC,0.164 (inactive)
25,ATAACAAG,≥ 0.373 (active)
26,ATGTCAGA,0.336 (active)

row,Sequence,PBM E-score
1,AACAAAAC,0.179 (inactive)
2,TACAAGCA,≥ 0.384 (active)
3,GGAGGGAA,-0.186 (inactive)
4,AACTAACA,≥ 0.339 (active)
5,CTATGTCA,0.307 (inactive)
6,CTAGGGCC,-0.235 (inactive)
7,GTCATGCA,0.111 (inactive)
8,CTGCCGTC,-0.128 (inactive)
9,ATGACAAA,0.248 (inactive)
10,GCACAATA,0.0168 (inactive)
11,ATGGTATG,0.132 (inactive)
12,TAACTAAA,0.109 (inactive)
13,CTTACAAG,0.343 (active)
14,ACTTGTTA,0.368 (active)
15,ATTATGTA,0.327 (active)
16,AAGACTGC,-0.0769 (inactive)
17,AACATAGA,0.232 (inactive)
18,GTGTGTTA,0.275 (inactive)
19,CACTAAAG,-0.125 (inactive)
20,TCAACAAA,0.157 (inactive)
21,AAAACTCC,-0.138 (inactive)
22,ACAACATC,0.356 (active)
23,ATGTAACA,0.429 (active)
24,CCGGGTCA,-0.18 (inactive)
25,AGGGCCGC,-0.251 (inactive)
26,GACCTACC,-0.0746 (inactive)

row,Sequence,PBM E-score
1,AAGATTGC,-0.00712 (inactive)
2,CAGCCGCA,-0.26 (inactive)
3,CTCTCAGC,-0.19 (inactive)
4,CACCAGGC,-0.132 (inactive)
5,AACATAAA,0.286 (inactive)
6,GCCCTAAC,-0.104 (inactive)
7,ATCATGCA,0.103 (inactive)
8,CCACATGC,0.0879 (inactive)
9,ACAAGACA,≥ 0.352 (active)
10,CGGTAGGA,-0.0619 (inactive)
11,TCTGTCAA,0.157 (inactive)
12,ATCGTGCA,0.127 (inactive)
13,GTATGTCA,0.345 (active)
14,AGCCCAGC,-0.172 (inactive)
15,CATGTCCC,0.33 (active)
16,GCATGGAA,-0.00398 (inactive)
17,GCTCCTCA,-0.234 (inactive)
18,AACAAGCT,0.312 (active)
19,GGCATGTA,0.378 (active)
20,GGGTACAC,0.14 (inactive)
21,AGCAACAA,0.182 (inactive)
22,CGTGTTAC,0.282 (inactive)
23,CCTCACAA,-0.0288 (inactive)
24,CTCGTGTC,0.26 (inactive)
25,AATGTATC,0.314 (active)
26,AAAGGATA,0.105 (inactive)

row,Sequence,PBM E-score
1,AGTCCGGG,-0.154 (inactive)
2,CACGCACA,0.0915 (inactive)
3,ACATCACA,0.334 (active)
4,ATTGAAAA,0.0968 (inactive)
5,CATCATGA,0.11 (inactive)
6,TTACAAAA,0.203 (inactive)
7,AATGTTTA,0.213 (inactive)
8,ACATGAAT,0.336 (active)
9,TAACAACA,0.406 (active)
10,ATTGTTTC,0.143 (inactive)
11,ATTCTCCG,-0.0182 (inactive)
12,CGCTTGGA,-0.0438 (inactive)
13,GCAAGTAA,0.173 (inactive)
14,CGTACATA,0.336 (active)
15,TGACATAA,0.311 (active)
16,GAGGGAGA,-0.155 (inactive)
17,GTGACACA,0.245 (inactive)
18,CCATGACA,0.137 (inactive)
19,GGGCTGAC,-0.108 (inactive)
20,GCGCCACA,-0.129 (inactive)
21,CTGTTTTC,0.134 (inactive)
22,CCATGTCG,0.362 (active)
23,ATTGTTCC,0.112 (inactive)
24,GCGGTCTA,-0.0746 (inactive)
25,ATGACAGC,0.202 (inactive)
26,CAGTGTTA,0.24 (inactive)

row,Sequence,PBM E-score
1,ACATACGT,0.206 (inactive)
2,AACATGTG,0.402 (active)
3,GAGTTTGA,0.0834 (inactive)
4,ATGCAGCC,0.00431 (inactive)
5,AAACACTA,0.193 (inactive)
6,ACACGGTC,0.219 (inactive)
7,GCTTCTGA,-0.0992 (inactive)
8,AAAGTTTG,0.0257 (inactive)
9,GACTTACA,0.246 (inactive)
10,CAAGGGCC,-0.135 (inactive)
11,CAACATAA,0.295 (inactive)
12,ATGTACCC,0.263 (inactive)
13,CATTTTGA,0.0478 (inactive)
14,ATCGAAAC,-0.0231 (inactive)
15,ACCCTGGG,-0.105 (inactive)
16,AAATGTTC,0.247 (inactive)
17,AGTATCAA,0.148 (inactive)
18,TATGTAGA,0.226 (inactive)
19,GACGGCTA,-0.167 (inactive)
20,AAACACGG,0.257 (inactive)
21,TAATGACA,0.331 (active)
22,CAACCTGG,0.0642 (inactive)
23,ATAGTACA,0.343 (active)
24,AATGTAGA,0.139 (inactive)
25,ACTTGTTG,0.29 (inactive)
26,ATGTATCA,0.321 (active)

row,Sequence,PBM E-score
1,CCGATGCG,-0.173 (inactive)
2,GATGTTAC,0.295 (inactive)
3,ACTATAAT,0.162 (inactive)
4,AAGGGGTG,-0.101 (inactive)
5,AGGTACAC,0.297 (inactive)
6,CACTAATG,0.0246 (inactive)
7,GATAAGGA,0.0879 (inactive)
8,TGGTCAAA,0.0685 (inactive)
9,CAATACAA,0.261 (inactive)
10,AACTACCT,0.122 (inactive)
11,GGTGAACA,0.183 (inactive)
12,GGATGTGA,0.081 (inactive)
13,CTCTGTAC,0.137 (inactive)
14,CGAACGAC,0.0606 (inactive)
15,CTATGTAC,0.381 (active)
16,GTCTGTTA,0.161 (inactive)
17,AGGTAACT,0.0502 (inactive)
18,CGAACCAC,-0.0921 (inactive)
19,CTTGTAGC,0.271 (inactive)
20,GGCCGTAA,-0.148 (inactive)
21,TAACACCA,0.247 (inactive)
22,ACAAGCAC,0.246 (inactive)
